Experimental data published in PubChem BioAssay AID1236 (Emory University Molecular Libraries Screening Center, 2008).
The whole screen tested about 220,000 compounds, of which about 800 (0.36%) were called active. The entries come from a sample that favours actives as a whole. Values without a mark were called inactive.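 The calls were made as follows: active = inhibition above about 50% (limit read from the data); inactive = the rest.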

test system: calpain II (m-calpain), Sus scrofa; experiment: inhibitors of pig calpain II, primary screen, biochemical, fluorogenic peptide substrate, 1536-well (AID 1236); settings: purified calpain II, 30 min, at 16 µM, active compounds read high

SMILES	inhibition
O=C(CN(c1cccc(Cl)c1)S(=O)(=O)c1ccccc1)NN=C1CCCC1	-9.25%
CCOc1c(CNCc2ccc(C(=O)O)cc2)cccc1OC	-12%
O=C(c1ccc2c(c1)OCO2)N1CCN(C(=O)c2ccco2)CC1	14.3%
S=c1[nH]nc(Nc2ccccc2)s1	31.7%
CCOc1c(Cl)cc(/C=N/O)cc1OC	-1.32%
COC(=O)c1ccccc1NC(=O)C1CC(=O)N(c2ccc(OC)cc2)C1 (configuration not stated)	4.97%
CCN(CC)CCNC(=O)CCCCCn1c(=O)[nH]c2cc(C(=O)OC)ccc2c1=O	-103%
Cc1cccc2cc3c(N)c(C(=O)N4CCCc5ccccc54)sc3nc12	-64.7%
O=c1cc(-c2ccccc2)nc(N2CCCCC2)[nH]1	-13.8%
CC(=O)N1C(C)c2ccccc2C(C)(C)CC12CCCCC2 (configuration not stated)	10.1%
C=CCn1c(SCc2cccc(F)c2)nc2cc(C(=O)N3CCC(C(N)=O)CC3)ccc2c1=O	-22.9%
NNC(=O)c1cccc(COCC(F)(F)C(F)F)c1	20.4%
O=C(OCC#CCSc1nnc(-c2ccncc2)o1)c1sc2ccccc2c1Cl	20.6%
CCOc1cc(/C=C(/C#N)c2ccc(Cl)cc2)cc(Cl)c1OCC(=O)O	50.5% (active)
CC(=O)c1ccc(NC(=S)N(Cc2ccccc2)C(C)C2CC2)cc1 (configuration not stated)	69.5% (active)
COc1ccccc1NC(=O)c1c(Br)cnn1C	-19.7%
C=CCn1c(CCc2ccc(OC(C)C)cc2)n[nH]c1=S	-15.1%
O=C(Nc1ccccc1C(F)(F)F)N1CCCC1c1cccnc1 (configuration not stated)	3.9%
CCC(C(=O)OCC(=O)Nc1ccc(C(=O)Nc2ccc(OC)cc2)cc1)c1ccccc1 (configuration not stated)	38%
O=C(Cn1nnc(-c2ccccc2)n1)N/N=C/c1ccc(-c2ccc(Cl)cc2)o1	-60.4%
COc1ccc(O[C@H]2C=C[C@@H](c3ccccc3)O[C@@H]2CO/N=C/C[C@@H]2C=C[C@H](OC(C)=O)[C@@H](COC(C)=O)O2)cc1	27%

SMILES	inhibition
Cc1nn(Cc2ccc(F)cc2)c(C)c1NC(=O)c1cccnc1Cl	7.19%
Cc1nc(-c2ccc(Cl)cc2)sc1C(=O)CBr	27.7%
CCNC(=S)N1CCN(C(=O)c2ccco2)CC1	-6.94%
O=C(c1ccc(Cl)c([N+](=O)[O-])c1)N1CCN(c2ccccc2)CC1	14%
O=C(Nc1nnc(C2CC2)s1)c1ccccn1	-3.35%
Nc1ccccc1SC(C[N+](=O)[O-])c1ccccc1 (configuration not stated)	2.09%
O=C(NCCNc1ccc([N+](=O)[O-])cc1)c1cccc2c(Br)cccc12	-5.43%
Cc1csc(NC(=O)c2ccc(-c3ccc(Cl)cc3Cl)o2)n1	-95.3%
COC/C=C/C1=CC2=CC(=O)C(C)(OC(=O)CCC(=O)OC)C(=O)C2=CO1 (configuration not stated)	-93.8%
Cc1ccc(N2CCN(/N=C/c3cccs3)CC2)cc1	-29.6%
CC(C)C[C@H](NC(=O)[C@@H]1O[C@H]1C(=O)O)C(=O)NCCCCN=C(N)N	98.8% (active)
O=[N+]([O-])c1ccc(N2CCN(S(=O)(=O)c3ccc4ccccc4c3)CC2)cc1NCc1ccco1	-59%
Cc1ccc(OCCCn2c(=O)oc3ccccc32)cc1	21.8%
COc1cc(C(=O)NCc2ccc3c(c2)cc(C)n3C)cc(OC)c1OC	65% (active)
CC(=O)c1ccc(NC(=O)N[C@@H](Cc2ccccc2)C(=O)O)cc1	5.25%
COc1ccccc1N1CCN(C(=O)CSc2ncnc3c2cnn3-c2ccc(C)c(C)c2)CC1	-19.6%
S=C(NCCc1ccccc1)Nc1ccccc1	16%
O=C(O)C1=C[C@H](c2cccs2)C[C@H](OCCCCO)O1	-6.55%
CCOC(=O)c1c(C)nn(-c2ncccc2NC(=O)CCC(=O)O)c1C	10.4%
COc1ccc(OCC(=O)NNC(=O)c2cccc(C)c2)cc1	1.17%
CCN(CCCNC(=O)CCn1c(=O)[nH]c2ccsc2c1=O)c1ccccc1	64.7% (active)

SMILES	inhibition
CCCCCn1c(=O)c(C(=O)OCC)c(Cl)c2ccccc21	-1.97%
CO/N=C/c1ccc(N2CCN(C(=O)c3cccc(Cl)c3)CC2)c([N+](=O)[O-])c1	53.5% (active)
Cc1[nH]c2ccccc2c1/C=N\NC(=O)Cn1nnc(-c2ccccc2)n1	54.8% (active)
CN(C)CCCSc1ccccc1NC(=O)/C=C/c1ccccc1	-17.5%
Cc1nc(NC2=NC(C(=O)Nc3ccc(Cl)cc3)CC(=O)N2)nc2ccccc12 (configuration not stated)	6.9%
CC(Sc1nnnn1C1CCCCC1)C(=O)O (configuration not stated)	-11.2%
CCC/C=C(\CCC)C(NC(=O)Cc1ccccc1)c1ccc(C(=O)OC)cc1 (configuration not stated)	3.04%
CCn1c(SCC(=O)N/N=C/c2ccccc2OCC(=O)O)nnc1-c1ccc(C(C)(C)C)cc1	-10.5%
O=C(Cn1cncn1)N/N=C/c1c2ccccc2cc2ccccc12	-113%
S=c1[nH]nc(-c2cccs2)n1/N=C/c1cn(-c2ccccc2)nc1-c1ccc(Cl)cc1	-33.4%
COc1ccc(C(=O)Nc2cccnc2)cc1C(=O)Nc1cccnc1	17.3%
CCCc1cc(-c2n[nH]c(=S)n2CC)c2ccccc2n1	-40.7%
Cc1c(C(=O)c2cccc([N+](=O)[O-])c2)c2ccccn2c1CCC#N	10.5%
Cc1cc(C)c2nc(-c3cccnc3)cc(C(=O)Nc3ccc(S(=O)(=O)Nc4onc(C)c4C)cc3)c2c1	55.4% (active)
Nc1c(Cl)cc(S(N)(=O)=O)cc1S(N)(=O)=O	-2.3%
CCC(=O)Nc1ccc(C(=O)N2CCN(C(=O)c3ccco3)CC2)cc1	50.8% (active)
Cc1ccsc1/C=C1\SC(N2CCOCC2)=NC1=O	15.5%
C/C(=N/NC(=S)Nc1ccccc1)c1ccc2c(c1)OCO2	-6.26%
COc1ccc(CN2CCN(Cc3cn(C)nc3-c3ccccc3)CC2CCO)c(C)c1C (configuration not stated)	-24.9%
Cc1cc(C)cc(C(=O)N(CCc2ccccc2)C2=CC3CCC(C2)N3C)c1 (configuration not stated)	-21.9%
